Consider five compounds from PubChem BioAssay.

Several values for one entry are separate records, joined by “and”; a condition that tells them apart may be missing. Equal entries are not always repeated. For part of these data: Potency and affinity values are given separately. Activity calls are given as the source filed them. Unless noted, the rule behind the calls is not given here.

In experiment [1] the target is 6-phosphogluconate dehydrogenase, decarboxylating (Homo sapiens) (UniProt P52209). Put plainly: inhibition of human phosphogluconate dehydrogenase – biochemical, recombinant enzyme, NADPH absorbance, primary screen (AID 1159550;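 active = at least 20% inhibition of 6-phosphogluconate dehydrogenase activity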). Conditions: recombinant 6PGD, NADPH absorbance 341 nm; at 10 µM; stronger effect = higher value.
Chain of 6-phosphogluconate dehydrogenase, decarboxylating (Homo sapiens) (P52209 whole entry, looked up): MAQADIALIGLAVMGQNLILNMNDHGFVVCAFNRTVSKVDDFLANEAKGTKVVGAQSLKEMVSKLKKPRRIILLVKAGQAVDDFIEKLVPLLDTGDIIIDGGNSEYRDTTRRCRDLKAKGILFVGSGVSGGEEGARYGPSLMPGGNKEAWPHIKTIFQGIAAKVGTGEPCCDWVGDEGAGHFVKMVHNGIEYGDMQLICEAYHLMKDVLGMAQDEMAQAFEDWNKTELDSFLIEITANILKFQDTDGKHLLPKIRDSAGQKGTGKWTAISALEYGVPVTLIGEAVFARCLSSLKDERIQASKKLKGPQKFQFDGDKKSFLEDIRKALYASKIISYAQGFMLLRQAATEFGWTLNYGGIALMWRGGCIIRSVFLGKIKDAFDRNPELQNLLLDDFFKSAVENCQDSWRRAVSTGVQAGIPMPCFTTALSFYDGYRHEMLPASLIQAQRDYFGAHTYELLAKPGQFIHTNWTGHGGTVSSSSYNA
A short description of experiment [2]: blockers of polyQ-driven CASP3 activation – cell-based (AID 1583). Conditions: polyglutamine-induced caspase-3 activation, cell assay; stronger effect = higher value;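 tested at 10 µM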.
A short description of experiment [3]: yeast 75Q aggregation reduction – 75Q-TubU reporter (AID 1593). To be noted: Yeast 75Q polyglutamine aggregation reporter.
Experiment [4] can be described thus: restoration of touch response, mutant HTT neurons – whole organism, C. elegans mechanosensory neurons, N-terminal huntingtin (AID 1599). To be noted: C. elegans polyQ-huntingtin mechanosensory neurons, stronger effect = higher value.
Experiment [5] in a line: blockers of cytochrome c efflux from mitochondria – biochemical, purified mitochondria (AID 1603).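 Note: mouse liver mitochondria challenged with calcium chloride; signal normalized to the plate average as 100%.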 To be noted: stronger effect = lower value.
Experiment [6] can be described thus: polyglutamine aggregate formation blockers (AID 1604). To be noted: polyglutamine-induced protein aggregation inhibition assay; stronger effect = higher value; tested at 2.5 µM.
The nature of experiment [7]: glutamate transport activators, MN-1 cells, MN-1 cell line (AID 1612).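 Note: tested at 1 µM final; 0% = mean of DMSO vehicle wells on each plate; positive means more glutamate uptake than control and negative means less.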 To be noted: MN-1 motor neuron cells, stronger effect = higher value.
Experiment [8] can be described thus: GFP-Q80 aggregate reduction, neuronal-like cells, cell-based, NGF-treated PC12, GFPQ80 (AID 1614).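 Note: lower means fewer inclusions and 0 means no inclusions at all.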 To be noted: PC12 NGF-treated GFP-polyQ80 inclusion reduction.
The nature of experiment [9]: 75Q-TubH aggregate inhibition, S. cerevisiae, yeast (AID 1616). To be noted: S. cerevisiae 75Q-TubH polyglutamine aggregation suppression; stronger effect = higher value.
Experiment [10] can be described thus: compounds altering circadian rhythm period length – cell-based, LOPAC library, luminescence reporter (AID 2774).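 Note: values are relative to mean of DMSO wells on each plate.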 Conditions: circadian reporter cells, at 7 µM, actives lie on both sides.
Experiment [11] in a line: P. berghei load reduction in hepatocytes – cell-based, HepG2, luciferase luminescence, HepG2 viability, primary screen (AID 624349; in the data active = parasite load remaining mostly below about 12%, no sharp cut-off; inactive = mostly above about 10%;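 note: 100% = mean of DMSO negative control wells on the same plate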). Conditions: P. berghei liver stage in HepG2, luciferase luminescence, concentration not given here; parasite load remaining: stronger effect = lower value; viability: measured here: HepG2 viability without parasites.
Experiment [12] has as its system Hepatitis C virus NS3 helicase. Put plainly: blockers of NS3h binding to ssDNA – biochemical, fluorescence polarization, LOPAC1280 library, primary screen (AID 687035; in the data active = inhibition above about 37%). Conditions: Purified HCV NS3 helicase, Cy5-dT15 ssDNA binding fluorescence polarization; stronger effect = higher value; concentration not given here. (In general: Fluorescence polarisation rises when a labelled molecule tumbles more slowly, as on binding a larger partner.)

Experiment [13] is described as follows: compounds altering Cy5-DNA-NS3h complex signal – biochemical, LOPAC1280, artefact control for HCV NS3 helicase inhibitor project (AID 687037). Conditions: Cy5-DNA-NS3h complex fluorescence interference counterscreen. In general terms: A counterscreen serves to expose hits that act by an unwanted route or on another target.
Experiment [14] in a line: EMT-state selective cytotoxicity in co-culture – imaging, PC-3E GFP, TEM4-18 mCherry, primary screen (AID 1345086;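 active = compounds killing one labelled cell type while sparing the other, by normalised counts and ratio limits, not self-fluorescent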;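 for all read-outs here: cells exposed to compound for 72 h before imaging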;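 for red/green cell ratio (normalised): normalised mesenchymal count divided by normalised epithelial count so high means epithelial killing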). Conditions: PC-3E GFP / TEM4-18 mCherry co-culture, imaging cell counts, at 1 µM; for red/green cell ratio (normalised): actives lie on both sides.
Experiment [15] has as its system Aerobactin synthetase IucA (Klebsiella pneumoniae). Put plainly: inhibition of K. pneumoniae IucA enzyme – biochemical, Tocris library, absorbance (AID 1345561).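 Note: 100% = enzyme without compound and 0% = no enzyme.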 To be noted: purified IucA enzyme assay, absorbance (OD) read-out; stronger effect = lower value;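 tested at 8 µM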.
Experiment [16] has as its system Aerobactin synthetase IucA (Klebsiella pneumoniae hvKP1). Put plainly: IucA enzyme inhibition, primary screen, biochemical, Spectrum library (AID 1346200).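 Note: 100% = wells without compound and 0% = wells lacking enzyme.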 To be noted: malachite green pyrophosphate, A620, at 8 µM, stronger effect = lower value.
For experiment [17], the system named is Aerobactin synthetase IucA (Klebsiella pneumoniae, hypervirulent). The experiment is described as follows: biochemical IucA inhibition screen of LOPAC library by absorbance (AID 1346212).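 Note: 100% = no compound wells and 0% = no enzyme wells.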 Conditions: IucA enzyme assay, absorbance (OD) readout; stronger effect = lower value;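 tested at 8 µM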.
The nature of experiment [18]: blockers of cellular phospholipid synthesis – cell-based, LOPAC library, screen 4, primary screen (AID 1347384). To be noted: animal cells, phospholipid biosynthesis inhibition screen; at 10 µM.
Experiment [19] in a line: MELAS cybrid and Rieske KO viability enhancers – cell-based, MELAS cybrids, Rieske KO mouse fibroblasts, CellTiter-Glo, primary screen (AID 1508586;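 active = mean z-score across replicates of 1.96 or higher in either the MELAS or the Rieske mutant cell line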;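 note: z relative to plate mean and SD of compound and empty wells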). To be noted: low glucose.
Experiment [20] concerns the target NAD(+) hydrolase SARM1 (Homo sapiens) (UniProt Q6SZW1). Put plainly: blocking NAD cleavage by SARM1 SAM-TIR – cell lysate, NAD-Glo luminescence (AID 1508614;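 active = compound whose remaining NAD level is above about 45 nM, limit read from the data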;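 note: higher remaining NAD means stronger inhibition of SARM1 NADase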). To be noted: SAM-TIR HEK293T lysate NADase, at 1 µM, stronger effect = higher value.
For experiment [21], the target named is Mitogen-activated protein kinase 7 (Homo sapiens) (UniProt Q13164). The experiment is described as follows: Gal4-ERK5 driven luciferase induction – cell-based, HTS, primary screen (AID 1508626;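 active = luciferase signal above three times the same-plate solvent-only control wells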;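 note: luciferase driven by Gal4-ERK5 fusion binding five Gal4 sites before minimal TATA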). Conditions: HeLa Gal4-ERK5 transactivation, 18 h, at 5 µM, stronger effect = higher value.
Chain of Mitogen-activated protein kinase 7 (Homo sapiens) (Q13164 whole entry, looked up, the tested form may be a part): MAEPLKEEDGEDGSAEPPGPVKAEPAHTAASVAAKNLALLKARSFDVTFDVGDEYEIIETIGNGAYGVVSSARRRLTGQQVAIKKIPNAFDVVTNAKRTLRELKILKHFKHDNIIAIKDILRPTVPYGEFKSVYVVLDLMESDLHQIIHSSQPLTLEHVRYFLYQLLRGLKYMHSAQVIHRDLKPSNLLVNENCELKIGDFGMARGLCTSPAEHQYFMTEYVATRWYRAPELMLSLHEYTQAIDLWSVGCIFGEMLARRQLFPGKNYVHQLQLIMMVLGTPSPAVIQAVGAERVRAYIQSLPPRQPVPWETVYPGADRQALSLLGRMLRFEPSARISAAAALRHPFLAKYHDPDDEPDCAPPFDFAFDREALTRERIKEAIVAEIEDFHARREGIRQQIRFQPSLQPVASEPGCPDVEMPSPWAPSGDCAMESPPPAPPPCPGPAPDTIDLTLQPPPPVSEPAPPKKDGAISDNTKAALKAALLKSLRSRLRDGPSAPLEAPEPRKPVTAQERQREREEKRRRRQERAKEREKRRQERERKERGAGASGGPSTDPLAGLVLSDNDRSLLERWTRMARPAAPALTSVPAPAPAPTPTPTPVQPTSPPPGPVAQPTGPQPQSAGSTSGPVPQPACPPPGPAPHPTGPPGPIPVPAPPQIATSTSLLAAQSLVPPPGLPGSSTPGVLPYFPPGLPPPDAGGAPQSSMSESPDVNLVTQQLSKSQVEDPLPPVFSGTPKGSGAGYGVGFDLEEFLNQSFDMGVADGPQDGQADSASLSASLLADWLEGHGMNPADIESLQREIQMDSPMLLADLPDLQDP
Experiment [22] in a line: galactose survival enhancers in mitochondrial complex I cybrids – cell-based, galactose medium, ATP luminescence, primary screen (AID 1645843;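 active = z-score of at least 1.8 in each of two replicates, scored against plate mean and spread of sample wells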;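 note: positive z means more ATP and so rescue of galactose-driven cybrid death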). Conditions: complex I mutant cybrid cells, 72 h, stronger effect = higher value.
[23] abbreviates: measured here: epithelial PC-3E GFP cell survival.
[24] abbreviates: measured here: mesenchymal TEM4-18 mCherry cell survival.

Chain of NAD(+) hydrolase SARM1 (Homo sapiens) (Q6SZW1 whole entry, looked up, the tested form may be a part): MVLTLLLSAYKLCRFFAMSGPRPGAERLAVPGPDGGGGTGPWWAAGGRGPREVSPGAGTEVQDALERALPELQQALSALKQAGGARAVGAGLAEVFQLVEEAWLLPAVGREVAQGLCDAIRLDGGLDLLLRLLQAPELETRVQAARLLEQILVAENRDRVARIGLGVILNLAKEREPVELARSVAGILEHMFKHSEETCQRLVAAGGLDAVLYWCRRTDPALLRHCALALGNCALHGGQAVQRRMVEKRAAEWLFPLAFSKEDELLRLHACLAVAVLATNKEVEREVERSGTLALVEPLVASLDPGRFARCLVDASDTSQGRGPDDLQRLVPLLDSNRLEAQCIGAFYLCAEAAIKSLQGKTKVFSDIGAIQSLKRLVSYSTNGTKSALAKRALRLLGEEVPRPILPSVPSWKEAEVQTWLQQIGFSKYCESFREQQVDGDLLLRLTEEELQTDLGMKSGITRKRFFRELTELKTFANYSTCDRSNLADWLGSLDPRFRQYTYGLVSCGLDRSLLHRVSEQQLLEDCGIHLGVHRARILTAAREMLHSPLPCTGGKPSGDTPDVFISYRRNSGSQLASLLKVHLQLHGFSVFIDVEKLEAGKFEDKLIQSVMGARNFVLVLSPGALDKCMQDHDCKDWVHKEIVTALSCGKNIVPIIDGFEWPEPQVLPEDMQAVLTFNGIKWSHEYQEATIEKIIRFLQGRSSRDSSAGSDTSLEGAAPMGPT

Broadly, the inhibition is the drop in the measured response relative to a control, in per cent. In the case of `CC[C@H]1/C=C\C=C\C[C@H](C)[C@@H](O)[C@](C)(O)C(=O)[C@H](C)[C@@H](O)C(C)C(=O)[C@H](C)[C@H](O)[C@@H](C)/C=C/C(=O)OC2C(C)[C@H](CC1)O[C@@]1(CC[C@@H](C)[C@@H](CC(C)O)O1)[C@@H]2C` (stereo partly drawn), in experiment [1], the inhibition was -4.41% (inactive).

For `CCc1cccc(C)c1N(C(=O)CCl)C(C)COC` (stereo not drawn), the inhibition in experiment [1] was 3.27% (inactive).

A word on the viability: it is a read-out of living cells in per cent, often relative to untreated cells. By remaining activity is commonly meant the signal under treatment as a percentage of the control signal. `CC[C@@H](CO)NC(=O)[C@@H]1C=C2c3cccc4[nH]cc(c34)C[C@H]2N(C)C1`: the inhibition in experiment [2] is 8.64%; in experiment [12] it was -5% (inactive); in experiment [1], 10.6% (inactive). Besides, in [3], the score came out at 1.38. In experiment [4], the rescue above control worked out at 4.84. For the same compound, in experiment [5], the cytochrome c release ratio is 0.5. In addition, the inhibition of aggregation in experiment [6] came to 24.4%. The compound further showed a glutamate uptake change in [7] of 12.4%. This compound had an inclusion score in [8] of 2. Besides, in experiment [9], the aggregation suppression score worked out at 1.32. Moreover, the period change in [10] is 0.19 h (inactive). In experiment [11], the parasite load remaining was 65.8% (inactive) and 65.3% (inactive) and 59.9% (inactive). Besides, the viability in experiment [11] is 103% and 77.1% and 98.3%. Further, the fluorescence ratio (interference) in experiment [13] was 1 (inactive). Moreover, the red/green cell ratio (normalised) in experiment [14] was 0.98 (inactive). In addition, the normalised cell number is 0.88 in experiment [14] (setting [23]) and 0.87 in experiment [14] (setting [24]). In addition, the remaining activity is 127% (inactive) in experiment [15] and 107% (inactive) in experiment [17]. Moreover, the activity remaining in [16] is 97% (inactive). Besides, the call in experiment [18] was inactive. The z-score is 0.332 (inactive) in experiment [19] (MELAS cybrid survival, CellTiter-Glo 48 h, stronger effect = higher value); 0.352 in [19] (Rieske KO mouse fibroblast survival, CellTiter-Glo 72 h); 0.87 (inactive) and -0.035 (inactive) in [22]. Moreover, the remaining NAD in experiment [20] was 10 nM (inactive). Besides, the luciferase signal in experiment [21] is 60 AU (inactive).

Regarding `c1ccc2c(c1)cc1ccc3cccc4ccc2c1c34`, the inhibition in experiment [1] is 5.92% (inactive). Besides, the red/green cell ratio (normalised) in experiment [14] is 0.86 (inactive). Moreover, the figures for the normalised cell number in experiment [14] (setting [23]) and in experiment [14] (setting [24]) were 1.22 and 1.05, respectively.

On to `CC(=O)OC1CC2(C)C(c3ccoc3)CC3OC32C2(C)C(=O)C(O)=C3C(C)(C)C(=O)C=CC3(C)C12` (stereo not drawn), for which the inhibition in experiment [1] is 9.52% (inactive).
